According to PubChem BioAssay (Tox21):
Values without a mark were called inactive. Inconclusive results are not listed. A call without a number means that no potency is given here. The source made the active and inactive calls. Unless noted, the call rests on the fitted dose curve; in most records, active means well fitted curve in the direction sought with a large enough effect in the repeat runs; inconclusive means weak or mixed curves; inactive means no such curve, though single readings can be large; an effect the other way counts as inactive or inconclusive.

Legend:
[1] = A CellTox Green Cytotoxicity Assay to monitor cytotoxicity in HepG2 cells - 8 hour (AID 1224890); further: nearly all actives have a fitted effect of over 45% in size
Procedure, shortened: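 HepG2, 600 cells/well premixed w/ CellTox Green; 5 h settle, 37 C/5% CO2; pintool cpd add (DMSO); 37 C, 40 h; fluorescence read at 0, 8, 16, 24, 32, 40 h.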

[2] = qHTS assay to identify small molecule antagonists of the estrogen receptor alpha (ER-alpha) signaling pathway using the BG1 cell line in the presence of 0.1 nM 17-beta-estradiol - cell viability counter screen (AID 1259241); further: nearly all actives have a fitted effect of over 40% in size
Procedure, shortened: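 VM7Luc4E2 cells (endogenous ER-alpha, 4×ERE-luciferase), hormone-starved 5 days in charcoal-stripped FBS, were treated with compounds plus 0.1 nM 17beta-estradiol for 22 hr at 37C; viability read in same wells as CellTiter-Fluor live-cell protease fluorescence.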

[3] = qHTS assay to identify small molecule antagonists of the androgen receptor (AR) signaling pathway using the MDA cell line in the presence of 0.5 nM R1881 - cell viability counter screen (AID 1259242); further: nearly all actives have a fitted effect of over 45% in size
Procedure, shortened: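 Live-cell protease fluorescence, CellTiter-Fluor, 30 min at 37C. Cells: MDA-kb2, 3,000/well, preincubated 5 hr. Compounds plus 0.5 nM R1881 final, 16 hr, 37C, 0% CO2.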

[4] = biological target: Estrogen receptor (Homo sapiens) (UniProt P03372); assay: qHTS assay to identify small molecule antagonists of the estrogen receptor alpha (ER-alpha) signaling pathway using the BG1 cell line in the presence of 0.1 nM 17-beta-estradiol (AID 1259244); further: nearly all actives have a fitted effect of over 50% in size
Procedure, shortened: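 Luminescence after ONE-Glo (30 min, room temperature) measured ERE-luciferase activity in VM7Luc4E2 cells treated 22 h with compound and 0.1 nM final 17beta-estradiol as stimulator.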

[5] = qHTS assay to identify small molecule HDAC inhibitors (AID 1259364); further: potency means the concentration at half of the fitted maximal effect;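 further: wild-type HCT-116 cells with endogenous class I/II HDAC activity; nearly all actives have a fitted effect of over 45% in size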
Procedure, shortened: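 HCT-116 (wild type), 1,500 cells/well, overnight; compound 2 hr 37C 5% CO2; HDAC-Glo I/II reagent 30 min RT; luminescence readout.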

[6] = qHTS assay to identify small molecule agonists of the sonic hedgehog signaling (Shh) pathway - cell viability counter screen (AID 1259366); further: nearly all actives have a fitted effect of over 50% in size
Procedure, shortened: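 NIH/3T3-derived 3T3 Gli1-Luc cells (stable Gli1-responsive firefly luciferase reporter) were seeded, rested 4 hr at 37 C/5% CO2, then exposed to compounds in DMSO for 24 hr; viability was read by CellTiter-Fluor fluorescence in the same wells.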

[7] = qHTS assay to identify small molecule antagonists of the sonic hedgehog signaling (Shh) pathway - cell viability counter screen (AID 1259367); further: nearly all actives have a fitted effect of over 55% in size
Procedure, shortened: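 Tox21 library chemicals were tested on a Gli1-Luc NIH/3T3 clone (2,000 cells/well) stimulated by conditioned medium; viability was quantified as fluorescence from CellTiter-Fluor reagent added at 23 hr.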

[8] = qHTS assay to identify small molecule agonists of the sonic hedgehog signaling (Shh) pathway (AID 1259368; calls by dose curve; further: series mostly up to about 92 µM; nearly all actives have a fitted effect of over 15% in size)
Procedure, shortened: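 Read-out: firefly luciferase luminescence from a Gli1 response element reporter stably integrated in NIH/3T3-derived 3T3Gli1-Luc cells, measured 30 min at room temperature after reagent addition. Compound exposure lasted 24 hr at 37 C, 5% CO2.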

[9] = qHTS assay to identify small molecule agonists of the androgen receptor (AR) signaling pathway in the presence of an antagonist - cell viability counter screen (AID 1259379);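 further: MDA-kb2 human breast cancer cells carrying an MMTV luciferase reporter; series mostly up to about 92 µM; nearly all actives have a fitted effect of over 25% in size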
Procedure, shortened: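 Viability counter screen: CellTiter-Fluor fluorescence, measured in the same wells as the luciferase read-out. MDA-kb2 cells, 3,000/well, with nilutamide at 3.0uM final and compounds at 15 concentrations, 16 hr at 37C, 0% CO2.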

[10] = qHTS assay to identify small molecule agonists of the estrogen receptor beta (ER-beta) signaling pathway - cell viability counter screen (AID 1259380); further: nearly all actives have a fitted effect of over 30% in size; further: potency means the concentration at half of the fitted maximal effect
Procedure, shortened: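 Luminescence read-out (CellTiter-Glo, 30 min, room temp) taken in the same wells as the beta-lactamase reporter assay; ER-beta-UAS-bla HEK293T cells exposed to DMSO-dissolved compounds for 16 hr at 37C in 2% charcoal-stripped FBS medium.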

[11] = qHTS assay to identify small molecule antagonists of the estrogen receptor beta (ER-beta) signaling pathway - cell viability counter screen (AID 1259382); further: series mostly up to about 92 µM; nearly all actives have a fitted effect of over 55% in size
Procedure, shortened: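 Luminescent ATP read-out (CellTiter-Glo, 30 min, RT) taken in the same wells as the bla reporter assay. HEK293T ER-beta-UAS-bla cells in 2% charcoal-stripped FBS were exposed to compounds with 1nM E2 for 16 hr at 37C.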

[12] = biological target: Estrogen receptor (Homo sapiens) (UniProt P03372); assay: qHTS assay to identify small molecule agonists of the estrogen receptor alpha (ER-alpha) signaling pathway in the presence of an antagonist (AID 1259383; calls by dose curve; further: top concentration of the series differs between compounds; nearly all actives have a fitted effect of over 15% in size)
Procedure, shortened: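 Luciferase luminescence (ONE-Glo, 30min at room temperature) measured in VM7Luc4E2 cells after 22hr compound exposure at 15 concentrations, with 10.0nM ICI-182,780 final present; cells express endogenous ER-alpha and carry four EREs upstream of luciferase.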

[13] = qHTS assay to identify small molecule agonists or antagonists of the thyroid stimulating hormone receptor (TSHR) signaling pathway - wild type cell line counter screen (AID 1259384; calls by dose curve)
Procedure, shortened: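 Wild-type Hek293 cells, 800/well, 18 h at 37C, then compound with Ro20-1724 for 30 min RT. cAMP by HTRF (cAMP-d2/anti-cAMP cryptate), 1 h RT, fluorescence read. 15 concentrations, triplicates.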

[14] = qHTS assay to identify small molecule HDAC inhibitors - cell viability counter screen (AID 1259365); further: series mostly up to about 92 µM; nearly all actives have a fitted effect of over 50% in size
Procedure, shortened: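 Wild-type HCT-116 cells were seeded at 1,500 per well, incubated overnight at 37 C, then exposed to compounds in DMSO for 2hr. Viability was read by CellTiter-Glo luminescence after 30min at room temperature.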

[15] = biological target: Estrogen receptor beta (Homo sapiens) (UniProt Q92731); assay: qHTS assay to identify small molecule agonists of the estrogen receptor beta (ER-beta) signaling pathway (AID 1259377; active means well fitted activation curve with a large enough effect in the signal ratio in the repeat runs, not every such curve was filed as active; the % refers to the signal ratio)
Procedure, shortened: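 ER-beta-UAS-bla HEK293T (GripTite) cells carrying a UAS-driven beta-lactamase reporter, in medium with 2% charcoal-stripped FBS, were exposed to compounds for 16 hr at 37C; LiveBLAzer B/G FRET substrate was then added and fluorescence read after 2 hours at room temperature.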

[16] = biological target: Estrogen receptor beta (Homo sapiens) (UniProt Q92731); assay: qHTS assay to identify small molecule antagonists of the estrogen receptor beta (ER-beta) signaling pathway (AID 1259378; active means well fitted inhibition curve with a large enough effect in the signal ratio in the repeat runs, not every such curve was filed as active; the % refers to the signal ratio)
Procedure, shortened: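 ER-beta-UAS-bla HEK293T cells in 2% charcoal-stripped FBS medium treated with compound plus 1nM final 17-beta-estradiol for 16 hr at 37C. Beta-lactamase reporter read by FRET substrate fluorescence after 2 hours at room temperature.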

[17] = qHTS assay to identify small molecule phospholipidosis (PLD) inducers (AID 1259344; active means well fitted curve in the direction sought with a large enough effect; an effect the other way counts as inactive or inconclusive)
Procedure, shortened: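 Image-based: LipidTOX Red pit count/intensity per well and per cell; HepG2, 24 h compound at 37 C, PFA fixation, Hoechst counterstain.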

[18] = qHTS assay to identify small molecule antagonists of the sonic hedgehog signaling (Shh) pathway (AID 1259369; calls by dose curve; further: nearly all actives have a fitted effect of over 45% in size)
Procedure, shortened: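 Luminescence readout: firefly Luc under Gli1 response element in 3T3Gli1-Luc cells (NIH/3T3 clone). Antagonist mode, stimulation by conditioned medium; compound exposure 24hr at 37 C, 5% CO2.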

[19] = biological target: Androgen receptor (Homo sapiens) (UniProt P10275); assay: qHTS assay to identify small molecule agonists of the androgen receptor (AR) signaling pathway in the presence of an antagonist (AID 1259381; calls by dose curve; further: potency means the concentration at half of the fitted maximal effect; nearly all actives have a fitted effect of over 15% in size)
Procedure, shortened: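 Luciferase read-out (ONE-Glo, 30min room temperature) in MDA-kb2 MMTV-reporter cells; agonist mode run in presence of AR antagonist nilutamide, 3.0uM final. Compounds tested as 15-point series, 16hr exposure at 37C, 0% CO2.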

Chain of Estrogen receptor beta (Homo sapiens) (Q92731 whole entry, looked up): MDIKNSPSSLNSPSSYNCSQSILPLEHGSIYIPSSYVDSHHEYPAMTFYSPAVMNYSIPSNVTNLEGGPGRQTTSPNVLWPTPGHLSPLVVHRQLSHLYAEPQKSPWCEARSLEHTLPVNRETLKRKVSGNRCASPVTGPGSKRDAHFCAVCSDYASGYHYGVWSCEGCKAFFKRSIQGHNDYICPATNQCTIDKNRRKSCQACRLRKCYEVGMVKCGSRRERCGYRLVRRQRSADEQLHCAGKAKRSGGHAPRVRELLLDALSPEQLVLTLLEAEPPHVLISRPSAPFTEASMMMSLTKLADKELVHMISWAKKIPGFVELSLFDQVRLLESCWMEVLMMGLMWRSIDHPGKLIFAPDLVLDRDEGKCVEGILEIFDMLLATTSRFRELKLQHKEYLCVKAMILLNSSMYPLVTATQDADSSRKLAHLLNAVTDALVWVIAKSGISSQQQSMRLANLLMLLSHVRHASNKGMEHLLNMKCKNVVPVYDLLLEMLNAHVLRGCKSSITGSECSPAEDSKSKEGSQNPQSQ
Chain of Estrogen receptor (Homo sapiens) (P03372 whole entry, looked up): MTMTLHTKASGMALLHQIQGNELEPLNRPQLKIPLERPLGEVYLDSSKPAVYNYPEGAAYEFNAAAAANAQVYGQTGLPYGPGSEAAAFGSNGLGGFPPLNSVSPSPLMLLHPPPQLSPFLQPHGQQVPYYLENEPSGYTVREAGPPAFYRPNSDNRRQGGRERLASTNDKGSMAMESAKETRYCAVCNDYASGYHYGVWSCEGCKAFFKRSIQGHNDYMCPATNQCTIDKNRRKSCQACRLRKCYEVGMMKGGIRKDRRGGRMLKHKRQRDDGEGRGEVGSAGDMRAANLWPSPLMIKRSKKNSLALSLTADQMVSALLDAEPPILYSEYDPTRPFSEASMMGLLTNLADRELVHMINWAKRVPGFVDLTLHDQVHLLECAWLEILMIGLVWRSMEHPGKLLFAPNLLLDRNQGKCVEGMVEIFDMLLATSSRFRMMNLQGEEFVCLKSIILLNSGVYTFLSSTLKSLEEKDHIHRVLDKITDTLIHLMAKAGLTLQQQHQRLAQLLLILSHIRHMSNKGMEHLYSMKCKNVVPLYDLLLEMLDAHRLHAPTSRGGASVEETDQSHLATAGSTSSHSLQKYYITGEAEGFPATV
Chain of Androgen receptor (Homo sapiens) (P10275 whole entry, looked up): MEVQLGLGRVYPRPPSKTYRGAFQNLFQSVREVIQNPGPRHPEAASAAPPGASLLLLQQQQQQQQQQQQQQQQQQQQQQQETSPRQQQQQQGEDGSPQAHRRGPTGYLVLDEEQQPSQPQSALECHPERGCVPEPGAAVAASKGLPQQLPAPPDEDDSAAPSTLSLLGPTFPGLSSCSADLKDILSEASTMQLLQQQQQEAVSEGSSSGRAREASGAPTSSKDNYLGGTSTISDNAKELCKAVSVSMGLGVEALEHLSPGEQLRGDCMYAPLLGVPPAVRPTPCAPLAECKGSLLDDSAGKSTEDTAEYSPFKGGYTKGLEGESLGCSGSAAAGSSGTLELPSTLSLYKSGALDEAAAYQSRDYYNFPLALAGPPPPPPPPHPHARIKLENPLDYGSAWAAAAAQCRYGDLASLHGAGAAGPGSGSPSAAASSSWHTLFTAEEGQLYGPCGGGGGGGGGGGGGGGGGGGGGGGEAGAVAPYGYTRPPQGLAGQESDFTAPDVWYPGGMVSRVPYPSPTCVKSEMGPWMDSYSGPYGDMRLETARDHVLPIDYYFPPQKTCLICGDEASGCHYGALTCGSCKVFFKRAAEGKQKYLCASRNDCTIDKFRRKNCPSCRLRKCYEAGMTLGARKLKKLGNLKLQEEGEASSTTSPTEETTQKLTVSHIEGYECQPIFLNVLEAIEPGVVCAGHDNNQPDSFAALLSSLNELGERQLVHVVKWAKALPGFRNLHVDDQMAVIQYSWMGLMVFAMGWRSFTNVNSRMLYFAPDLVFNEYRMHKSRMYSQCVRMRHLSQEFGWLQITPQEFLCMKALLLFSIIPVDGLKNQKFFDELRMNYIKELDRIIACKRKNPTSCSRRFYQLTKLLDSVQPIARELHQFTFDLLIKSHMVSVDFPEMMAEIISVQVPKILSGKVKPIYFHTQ

| SMILES | Potency [1] | Potency [2] | Potency [3] | Potency [4] | Potency [5] | Potency [6] | Potency [7] | Potency [8] | Potency [9] | Potency [10] | Potency [11] | Potency [12] | outcome [13] | outcome [14] | Potency [15] | Potency [16] | Potency [17] | Potency [18] | Potency [19] |
| --- | --- | --- | --- | --- | --- | --- | --- | --- | --- | --- | --- | --- | --- | --- | --- | --- | --- | --- | --- |
| COc1ccc(C(=O)Nc2ccccc2)cc1[N+](=O)[O-] | inactive | inactive | inactive | inactive | 24.5 µM (active) | inactive | inactive | inactive | inactive | 30.9 µM (active) | inactive | inactive | inactive | – | – | – | – | – | – |
| C[C@H]1C[C@H]2[C@@H]3CCC4=CC(=O)C=C[C@]4(C)[C@@]3(F)[C@@H](O)C[C@]2(C)[C@@]1(O)C(=O)COP(=O)(O)O | inactive | inactive | inactive | inactive | inactive | inactive | inactive | inactive | inactive | inactive | inactive | inactive | inactive | inactive | inactive | inactive | – | – | – |
| CCCCCCCCCCCCSCCOCCO | inactive | inactive | inactive | – | inactive | inactive | inactive | inactive | inactive | inactive | inactive | inactive | inactive | inactive | inactive | – | inactive | inactive | – |
| Cc1ccc(S(=O)(=O)NC(=O)NC2CCCC2)cc1 | inactive | inactive | inactive | – | inactive | inactive | inactive | inactive | inactive | inactive | inactive | – | inactive | inactive | – | – | inactive | inactive | – |
| CCC(=O)O[C@]1(C(=O)COC)[C@@H](C)C[C@H]2[C@@H]3CCC4=CC(=O)C=C[C@]4(C)C3(F)[C@@H](O)C[C@@]21C (some centres not stated) | – | – | – | – | – | – | – | – | – | – | – | – | – | – | – | – | – | – | 0.006 µM (active) |
| Cc1cc(C)c(C)c(O)c1 | inactive | inactive | – | inactive | inactive | inactive | inactive | inactive | inactive | inactive | inactive | – | inactive | inactive | – | – | – | inactive | – |
| CC(C)(C)c1cc(C=O)cc(C(C)(C)C)c1O | inactive | inactive | – | – | inactive | inactive | inactive | inactive | – | inactive | inactive | inactive | inactive | inactive | inactive | inactive | – | inactive | – |
